Results on eight compounds are retold here after PubChem BioAssay (Tox21).

A number with no mark means an inactive call. Records with an inconclusive call do not appear. Calls of active or inactive are those of the source. Unless noted, the call rests on the fitted dose curve; in most records, active means well fitted curve in the direction sought with a large enough effect in the repeat runs; inconclusive means weak or mixed curves; inactive means no such curve, though single readings can be large; an effect the other way counts as inactive or inconclusive.

Assay [1] can be described thus: qHTS assay to identify small molecule antagonists of the retinoid acid receptor (RAR) signaling pathway - cell viability counter screen (AID 1159551). Further: nearly all actives have a fitted effect of over 35% in size. In a few lines: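 In this counter screen, the RARE-luciferase line C3RL4 was exposed for 6 h at 37 C and 5% CO2 to compounds with retinol at 1 uM final. Cellular ATP, read by luminescence, served as the viability measure.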
Background: qHTS replaces the single test concentration by a dilution series.

A short description of assay [2]: qHTS assay to identify small molecule antagonists of the retinoic acid receptor (RAR) signaling pathway (AID 1159552; further: nearly all actives have a fitted effect of over 50% in size). A digest of the protocol:
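Quantitative HTS in C3RL4 RARE-luciferase reporter cells. Compounds were added with 1 uM (final) retinol; luminescence was read after 6 hr.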

The nature of assay [3]: qHTS assay to identify small molecule agonists of the retinoic acid receptor (RAR) signaling pathway (AID 1159553). Further: potency means the concentration at half of the fitted maximal effect. In a few lines: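 In this cell-based screen, 1,000 C3RL4 cells per well were cultured overnight, dosed with test chemicals in DMSO for 6 hr, and assessed for RARE luciferase luminescence.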
A short description of assay [4]: qHTS assay to identify small molecule antagonists of the estrogen related receptor (ERR) signaling pathway from Tox21 library - cell viability counter screen (AID 1224834). Further: nearly all actives have a fitted effect of over 30% in size. In a few lines:
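Counter screen run in ERR cells (2,000 cells/well): cells pre-incubated 6 h, then treated with compounds for 17.5 h at 37 C. Fluorescence was read 30 min after CellTiter-Fluor addition.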

Assay [5] has as its target Luciferin 4-monooxygenase (Photinus pyralis) (UniProt P08659). As to the kind of experiment: qHTS assay to identify small molecule inhibitors of firefly luciferase (AID 1224835). Further: nearly all actives have a fitted effect of over 25% in size. In a few lines: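 Biochemical qHTS: compounds run as interplate titrations against purified firefly enzyme, with D-luciferin and ATP each at its KM concentration. Light output recorded by CCD imaging.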

Assay [6] is described as follows: qHTS assay to identify small molecule agonists of the constitutive androstane receptor (CAR) signaling pathway - cell viability counter screen (AID 1224836). Further: nearly all actives have a fitted effect of over 45% in size. A digest of the protocol:
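Counter screen multiplexed with the CAR reporter readout: HepG2 cells co-transfected with hCAR and the CYP2B6-2.2kb construct receive a 15-concentration compound series and 0.75 uM PK11195 (final), then CellTiter-Fluor fluorescence is read after 23 h.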

Assay [7] can be described thus: qHTS assay to identify small molecule antagonists of the constitutive androstane receptor (CAR) signaling pathway - cell viability counter screen (AID 1224837). Further: nearly all actives have a fitted effect of over 45% in size. A digest of the protocol: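 CITCO at 50 nM final was added alongside compounds (15 concentrations) to double-stable hCAR/CYP2B6-2.2kb HepG2 cells. Following 23 hr at 37 C, cell viability was quantified by CellTiter-Fluor fluorescence intensity.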

Assay [8] concerns the target Nuclear receptor subfamily 1 group I member 3 (Homo sapiens) (UniProt Q14994). In words: qHTS assay to identify small molecule antagonists of the constitutive androstane receptor (CAR) signaling pathway (AID 1224838). Further: nearly all actives have a fitted effect of over 40% in size. In a few lines: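 Inhibition of CITCO-driven (50 nM final) CYP2B6 reporter expression is measured in HepG2 cells stably carrying hCAR. Fifteen compound concentrations are applied for 24 h at 37 C, followed by luciferase luminescence.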

The nature of assay [9]: qHTS assay to identify small molecule antagonists of the estrogen related receptor signaling pathway with the pleiotropic PPARgamma coactivator (PGC) from Tox21 10K library - cell viability counter screen (AID 1224840; active means well fitted cell-killing curve with a large enough effect in the repeat runs, not every such curve was filed as active; further: nearly all actives have a fitted effect of over 40% in size). In a few lines: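 Readout: fluorescence intensity from CellTiter-Fluor after 30 min at 37 C/5% CO2. Preceded by 17.5 h treatment of PGC/ERR cells with DMSO-dissolved compounds, added 6 h post-seeding.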

The target of assay [10] is Thyrotropin receptor (Homo sapiens) (UniProt P16473). As to the kind of experiment: qHTS assay to identify small molecule agonists of the thyroid stimulating hormone receptor (TSHR) signaling pathway (AID 1224843; calls by dose curve; further: nearly all actives have a fitted effect of over 45% in size). In a few lines:
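Agonist-mode screen: TSHR HEK293 cells received test chemicals for half an hour at room temperature, then HTRF cAMP detection reagents for one hour prior to fluorescence measurement. Each chemical ran as a 15-concentration series, triplicated.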

Assay [11] is described as follows: qHTS assay to identify small molecule agonists of H2AX (AID 1224845; active means well fitted activation curve with a large enough effect in the signal ratio in the repeat runs, not every such curve was filed as active; the % refers to the signal ratio). In a few lines:
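Wild-type CHO-K1 cells, plated overnight, exposed 3hr at 37C to 15 concentrations (0.76% DMSO final). Lysed, then HTRF anti-pH2AX (S139) cryptate and anti-H2AX-d2 antibodies, 24 hr room temperature; 665/620 nm emission read.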

The nature of assay [12]: qHTS assay to identify small molecule agonists of the hypoxia (HIF-1) signaling pathway (AID 1224846; active means well fitted activation curve with a large enough effect in the signal ratio in the repeat runs, not every such curve was filed as active; the % refers to the signal ratio). In a few lines:
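ME-180 HRE-bla reporter cells; compounds in DMSO, 17 h at 37C; read-out beta-lactamase via CCF4-AM FRET.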

Assay [13] can be described thus: qHTS RealTime-Glo MT Cell Viability Assay in HepG2 cells - 24 hour (AID 1224867). Further: nearly all actives have a fitted effect of over 50% in size. A digest of the protocol: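 Viability was tracked continuously by NanoLuc luminescence from prosubstrate reduced by living HepG2 cells, at successive time points over 40 h of compound exposure. Cells with reagent were preincubated 5 h at 37 °C before compound addition.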
Assay [14] addresses Nuclear receptor subfamily 1 group I member 3 (Homo sapiens) (UniProt Q14994). As to the kind of experiment: qHTS assay to identify small molecule agonists of the constitutive androstane receptor (CAR) signaling pathway (AID 1224839). Further: nearly all actives have a fitted effect of over 15% in size. A digest of the protocol: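 A 15-concentration quantitative screen uses HepG2 cells co-transfected stably with human CAR and CYP2B6-2.2kb reporter. Treatment lasts 24 h with 0.75 uM PK11195 final present; ONE-Glo luminescence is the signal.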

The nature of assay [15]: qHTS assay to identify small molecule antagonists of the estrogen related receptor signaling pathway with the pleiotropic PPARgamma coactivator (PGC) from Tox21 10K library (AID 1224841; call rule not given here; further: actives are mostly falling curves and most rising ones were filed inactive; nearly all actives have a fitted effect of over 50% in size). A digest of the protocol: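 One-Glo luminescence, measured after half an hour at room temperature, quantified reporter output of PGC/ERR cells. These had been plated at 2,000 per well, incubated 6 h, dosed with compounds in DMSO, then kept 18 h at 37 C.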

Assay [16] can be described thus: qHTS assay to identify small molecule agonists of the estrogen related receptor signaling pathway with the pleiotropic PPARgamma coactivator (PGC) from Tox21 10K library (AID 1224842). Further: nearly all actives have a fitted effect of over 15% in size. In a few lines:
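PGC/ERR reporter cell line, 2,000 cells per well, incubated 6 h at 37 C before 23 nL compound in DMSO was added. After 18 h at 37 C, One-Glo luminescence read following 30 min at room temperature.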

Assay [17] is described as follows: qHTS assay to identify small molecule agonists of the hypoxia (HIF-1) signaling pathway - cell viability counter screen (AID 1224844; calls by dose curve; further: nearly all actives have a fitted effect of over 50% in size). In a few lines:
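In this counter screen, HRE-bla ME-180 cell viability after 17 hrs of compound exposure at 37C was read by CellTiter-Glo luminescence, multiplexed with the beta-lactamase reporter measurement.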

Assay [18] in a line: qHTS assay to identify small molecule agonists of H2AX - cell viability counter screen (AID 1224847; calls by dose curve; further: top concentration of the series differs between compounds; nearly all actives have a fitted effect of over 30% in size). A digest of the protocol:
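We seed wild-type CHO-K1 cells overnight, treat them for 3 hr at 37C with compounds in 15-concentration series, and quantify remaining viability by CellTiter-Glo luminescence.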

Assay [19] is described as follows: qHTS assay to identify small molecule antagonists of the estrogen related receptor (ERR) signaling pathway from Tox21 library (AID 1224848). Further: nearly all actives have a fitted effect of over 50% in size. In a few lines: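 Quantitative high-throughput format: ERR reporter cells (2,000/well) pre-incubated 6 h, treated 18 h at 37 C with compounds in DMSO alongside positive and negative controls, then read by ONE-Glo luminescence.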

Assay [20] can be described thus: qHTS assay to identify small molecule agonists of the estrogen related receptor (ERR) signaling pathway from Tox21 library (AID 1224849; calls by dose curve; further: nearly all actives have a fitted effect of over 15% in size). Conditions: ERR reporter cell line, ONE-Glo luciferase, 18 h; at 92.4 µM (top of the series) unless noted. A digest of the protocol: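 Luciferase activity in ERR pathway reporter cells served as the agonist readout; exposure lasted 18 h at 37 C, with ONE-Glo detection after 30 min at room temperature.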
On the % scale 0 is the no-effect control and ±100 the full control effect.

Chain of Luciferin 4-monooxygenase (Photinus pyralis) (P08659 whole entry, looked up): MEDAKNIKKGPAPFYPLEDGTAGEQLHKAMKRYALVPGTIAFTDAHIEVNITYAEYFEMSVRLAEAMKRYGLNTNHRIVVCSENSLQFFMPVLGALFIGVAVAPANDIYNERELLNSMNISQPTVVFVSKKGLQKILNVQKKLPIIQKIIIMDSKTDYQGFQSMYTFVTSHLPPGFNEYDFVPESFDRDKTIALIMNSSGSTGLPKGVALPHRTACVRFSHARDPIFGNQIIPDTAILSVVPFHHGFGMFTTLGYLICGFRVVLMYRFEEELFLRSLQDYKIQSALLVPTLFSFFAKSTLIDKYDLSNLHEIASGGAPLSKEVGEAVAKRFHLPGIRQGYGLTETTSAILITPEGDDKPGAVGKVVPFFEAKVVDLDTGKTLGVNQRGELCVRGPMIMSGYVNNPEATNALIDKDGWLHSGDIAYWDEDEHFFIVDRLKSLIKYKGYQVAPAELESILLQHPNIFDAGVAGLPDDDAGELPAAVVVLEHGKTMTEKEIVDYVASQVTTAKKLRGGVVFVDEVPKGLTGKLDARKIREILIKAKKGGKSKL
Chain of Nuclear receptor subfamily 1 group I member 3 (Homo sapiens) (Q14994 whole entry, looked up): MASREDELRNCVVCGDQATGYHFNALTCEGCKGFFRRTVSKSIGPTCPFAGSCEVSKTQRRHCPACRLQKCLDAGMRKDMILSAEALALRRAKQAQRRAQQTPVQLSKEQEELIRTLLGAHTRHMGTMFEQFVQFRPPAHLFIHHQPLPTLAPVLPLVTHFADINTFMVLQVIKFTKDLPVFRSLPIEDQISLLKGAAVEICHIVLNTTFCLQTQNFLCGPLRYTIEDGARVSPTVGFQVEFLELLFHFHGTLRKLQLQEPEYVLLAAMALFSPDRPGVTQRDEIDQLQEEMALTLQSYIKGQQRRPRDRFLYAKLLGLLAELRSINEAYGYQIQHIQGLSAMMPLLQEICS
Chain of Thyrotropin receptor (Homo sapiens) (P16473 whole entry, looked up): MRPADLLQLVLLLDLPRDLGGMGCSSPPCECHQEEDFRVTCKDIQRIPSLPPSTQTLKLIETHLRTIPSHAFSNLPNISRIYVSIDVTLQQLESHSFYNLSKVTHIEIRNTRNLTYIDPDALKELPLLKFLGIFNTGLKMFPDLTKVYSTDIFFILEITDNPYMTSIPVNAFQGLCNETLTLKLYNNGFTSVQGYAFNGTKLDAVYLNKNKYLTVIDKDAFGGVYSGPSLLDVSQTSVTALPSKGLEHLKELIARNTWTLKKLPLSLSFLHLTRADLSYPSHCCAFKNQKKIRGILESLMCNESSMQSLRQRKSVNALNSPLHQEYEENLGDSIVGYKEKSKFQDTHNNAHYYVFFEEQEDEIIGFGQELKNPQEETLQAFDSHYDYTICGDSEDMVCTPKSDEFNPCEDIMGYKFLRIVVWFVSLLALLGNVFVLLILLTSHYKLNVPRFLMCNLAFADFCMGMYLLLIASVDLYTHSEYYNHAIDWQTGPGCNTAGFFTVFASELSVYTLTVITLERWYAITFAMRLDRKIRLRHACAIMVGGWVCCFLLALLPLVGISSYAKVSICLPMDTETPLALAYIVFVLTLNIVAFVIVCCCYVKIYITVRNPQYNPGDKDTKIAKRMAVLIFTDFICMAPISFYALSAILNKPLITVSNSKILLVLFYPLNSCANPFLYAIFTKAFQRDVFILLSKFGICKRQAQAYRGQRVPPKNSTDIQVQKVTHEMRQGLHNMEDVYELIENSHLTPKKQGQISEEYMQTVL

For the compound `O=C(c1ccccc1)c1cccc(O)c1`, the compound was classed as inactive in assay [1], in assay [2], in assay [4], in [6], in assay [7] and in [8]. The compound was called inactive in [9], in [11], in [12] and in [13]. The Potency entry in assay [3], in [5] and in assay [10] was “inactive” each time.
Consider `CCC(C)c1nccnc1OC` (stereo unspecified), for which the result in assay [1], in assay [2], in [4], in assay [6], in [7] and in assay [9] was inactive. For the same compound, the call in [17], in assay [11], in [18], in assay [19] and in assay [13] was inactive. For the same compound, the Potency result in assay [3], in assay [5], in [14], in assay [15], in assay [16] and in assay [10] was “inactive” each time. In assay [20], the activity change, positive = activation was 1.46%.
As to `C=CC(=O)OCCOCCOCC`, the outcome in assay [1], in assay [2], in assay [4], in assay [6], in assay [7] and in assay [9] was inactive. The call in [17], in assay [11], in assay [18], in assay [19] and in assay [13] was inactive. The Potency entry in [3], in assay [5], in assay [15] and in assay [16] was “inactive” in each case.
As to `CCO/C=C1\N=C(c2ccccc2)OC1=O`, the call in [1], in assay [2], in assay [4], in assay [6], in [7] and in assay [8] was inactive. In addition, the outcome in assay [9], in assay [11], in assay [12], in assay [18] and in [13] was inactive. For the same compound, the Potency result in assay [3], in assay [5] and in assay [10] was “inactive” throughout.
As for `CCCC(C)C(O)CC` (stereo unspecified), the compound was called inactive in [1], in assay [2], in assay [4], in assay [6], in assay [7] and in assay [9]. For the same compound, the compound was classed as inactive in assay [11], in [12], in assay [18], in assay [19] and in [13]. Moreover, the Potency entry in [3], in [5], in [15], in assay [16] and in assay [10] was “inactive” throughout. For the same compound, the activity change, positive = activation in assay [20] is -0.957%.
Turning to `CCCCCCCCCCCCCCCC/C=C/C1CC(=O)OC1=O` (stereo unspecified), the result in assay [1], in [2], in [4], in assay [6], in assay [7] and in assay [9] was inactive. Besides, the outcome in assay [17], in assay [11], in assay [12], in assay [18] and in [13] was inactive. Moreover, the Potency result in [3], in assay [5] and in assay [10] was “inactive” in each case.
Regarding `CCCCc1ccc(Cl)cc1`, the result in assay [1], in assay [2], in assay [4], in [6], in assay [7] and in assay [9] was inactive. The call in assay [17], in assay [11], in [12] and in assay [13] was inactive. For the same compound, the Potency result in [3], in assay [5] and in assay [10] was “inactive” each time.
As for `Cc1nnc(C(=O)NC(C)(C)c2nc(C(=O)NCc3ccc(F)cc3)c(O)c(=O)n2C)o1`, the result in [1], in assay [2], in [4], in [6], in [7] and in [9] was inactive. Besides, the compound was called inactive in assay [17], in assay [11], in [12], in assay [19] and in assay [13]. In assay [3], the Potency is 33.5 µM (active). Moreover, the Potency result in assay [5], in [15], in [16] and in assay [10] was “inactive” throughout. In addition, in [20], the activity change, positive = activation is 9.04% [at 42.5 µM].
